These results are taken from PubChem BioAssay.

Each structure is given as a SMILES string.

This assay deals with Human papillomavirus type 1a E7 protein (residues 1-88). Briefly: HPV1a E7 small-molecule binders, primary screen, biochemical, small-molecule microarray, residues 1-88, 635 nm (AID 1129). The settings on record: small-molecule microarray binding, fluorescence 635 nm; higher = more signal.
The compound `C=C(C)C1C(=C)CN([C@H](CO)c2ccccc2)C1=O` (stereo partly specified) returned a composite z-score of -0.534.
For `COc1ccc(C(O)C2C=CC3C(=O)N(c4ccccc4)C(=O)C3N2Nc2ccccc2F)cc1OCc1ccccc1` (stereo unspecified), the composite z-score was 1.22.
Take `COCCCNC(=O)[C@@]1(Cc2ccccc2)N=C(c2ccc(OCCCO)cc2)O[C@H]1c1ccccc1`: the composite z-score was found to be 1.26.
In turn, `CC(C)C(CO)N1C(=O)[C@@H]2[C@H]3C(=O)OCC=C[C@H]3OC23C=CCN(C(C)C)C(=O)[C@@H]13` (stereo partly specified) had a composite z-score of -0.349.
For the compound `[N-]=[N+]=Nc1ccccc1[C@H]1OC(c2ccc(OCCCO)cc2)=N[C@@]1(Cc1ccccc1)C(=O)O`, the composite z-score was determined as 1.25.
Consider `Cc1ccc(S[C@]2(C(=O)NC(C)C)CC(=O)N(Cc3ccccc3Cl)[C@@H]2c2ccc(CO)cc2I)cc1`, for which the composite z-score was 0.164.
With `CN(C)CCCCCCNC(=O)[C@@H]1C[C@@H]2C(=O)N[C@@H](CCCCN)C(=O)N2[C@@H]1c1cccc(OCCO)c1` the figure was 1.31; with `CC(C)(C)OC(=O)CC[C@]12N=C(c3ccc(OCCCO)cc3)O[C@H]1c1ccccc1N(CCS(=O)(=O)c1ccccc1)C2=O`, 1.24; with `COCCn1c(C(=O)N2CCCC2)cc2c1C[C@H]1CN(C(=O)c3ccccc3)[C@@](Cc3ccc(F)cc3)(C(=O)OC)[C@@H]21`, 1.27.
With `CC1CC/C=C\[C@H]2OC34C=CCN(C(C)(C)C)C(=O)[C@H]3N(CCCCCCO)C(=O)[C@@H]4C2C(=O)O1` (stereo partly specified) the figure was -0.572.
As for `COCCOC(=O)N1C(=O)[C@@]2(c3cc(C#Cc4ccc(OC)cc4)ccc31)[C@H](C(N)=O)[C@H]1C(=O)O[C@H](c3ccccc3)[C@H](c3ccccc3)N1[C@@H]2c1ccccc1OCCO`, the composite z-score amounted to 1.21.
`O=C1OCCC/C=C\[C@H]2OC34C=CCN(c5ccc6ccccc6c5)C(=O)[C@H]3N(CCCCCCO)C(=O)[C@@H]4C12` (stereo partly specified) came in with a composite z-score of 0.124.
With `COc1ccc([C@H]2C[C@H]3C(Br)=C[C@@H]2C(=O)[C@]32CO2)cc1` the figure was -0.751.
`COCCOC(=O)N1C(=O)[C@@]2(c3cc(C#CCCO)ccc31)[C@H](c1ccc(OCCO)cc1)N1[C@H](c3ccccc3)[C@H](c3ccccc3)OC(=O)[C@H]1[C@@H]2C(=O)N1CCN(c2ncccn2)CC1` yielded a composite z-score of 1.18.
Consider `Cc1ccc(C(C)CC(O)C2C=CC3C(=O)N(C)C(=O)C3N2NC(=O)OC(C)(C)C)o1` (stereo unspecified), for which the composite z-score is 1.01.
`C=CC[C@@]1(C(=O)N(C)C)N=C(c2ccc(OCCCO)cc2)O[C@@H]1c1ccccc1N=[N+]=[N-]` gave a composite z-score of 1.22.
To `COCCOC(=O)N1C(=O)[C@@]2(c3cc(C#CCCO)ccc31)[C@H](C(=O)Nc1nc3ccccc3s1)[C@H]1C(=O)O[C@H](c3ccccc3)[C@H](c3ccccc3)N1[C@@H]2c1ccc(OCCO)cc1` belongs 0.957.
As to `O=C(c1ccccc1)N1Cc2ccccc2[C@@H]2OC(c3ccc(OCCCO)cc3)=N[C@]2(Cc2ccccc2)C1=O`, the composite z-score was 1.19.
With `NCCCCCNC(=O)[C@@H]1C[C@@H]2C(=O)N[C@@H](Cc3ccccc3)C(=O)N2[C@@H]1c1cccc(OCCO)c1` the figure was -0.074.
Consider `COc1ccc([C@H]2OC[C@@H]3CC4(CC=CC4)C(=O)N32)cc1`, for which the composite z-score was determined as 0.828.
Consider `CN1C(=O)C2C=CC(C(O)Cc3ccccc3)N(Nc3ccccc3)C2C1=O` (stereo unspecified), for which the composite z-score amounted to 0.257.
Consider `[N-]=[N+]=NCc1ccccc1[C@@H]1OC(c2ccc(OCCCO)cc2)=N[C@]1(Cc1ccccc1N=[N+]=[N-])C(=O)N1CCOCC1`, for which the composite z-score was 1.27.
`COc1ccc(CCNC(=O)[C@@]2(Sc3ccc(C)cc3)CC(=O)N(C3CCCCC3)[C@@H]2c2ccc(CO)cc2I)cc1` returned a composite z-score of 1.21.
`[N-]=[N+]=NCc1ccccc1[C@@H]1OC(c2ccc(OCCCO)cc2)=N[C@]1(CCS(=O)(=O)c1ccccc1)C(=O)NCc1ccccc1` registered a composite z-score of 1.21.
Take `O=C1OCC=C[C@H]2OC34C=CCN(CCN5CCOCC5)C(=O)[C@H]3N(CCCO)C(=O)[C@@H]4[C@@H]12` (stereo partly specified): the composite z-score stood at 0.323.
Take `CCc1oc(CC[C@@H](CO)NC(=O)NCCn2cc(C3(O)CCCCC3)nn2)c(C(=O)OC)c1C(=O)OC`: the composite z-score is 0.687.
In the case of `COC(=O)[C@@]1(Cc2ccc(F)cc2)[C@H]2c3cc(C(=O)N(C)C)n(Cc4nc5ccccc5[nH]4)c3C[C@H]2CN1C(=O)c1ccccc1`, the composite z-score amounted to 1.28.
In turn, `COc1ccc(CCN2C(=O)[C@@]3(c4ccc([N+](=O)[O-])cc4)CC(=O)N(C4CCCCC4)[C@@H]3c3ccc(CO)cc32)cc1` displayed a composite z-score of -0.82.
For the compound `O=C(O)[C@@]1(CCS(=O)(=O)c2ccccc2)COC(c2ccc(OCCCO)cc2)=N1`, the composite z-score is -0.0191.
On to `CC(C)C[C@@H]1NC(=O)[C@H]2C[C@@H](C(=O)NCCCCCCN)[C@@H](c3ccc(O)cc3)N2C1=O`, for which the composite z-score was -0.313.
Turning to `CCCC[C@H]1OB(O)C[C@H]2C1=C(COc1ccccc1)C[C@H]1C(=O)N(C)C(=O)[C@H]12`, the composite z-score came out at 0.0417.
The compound `O=C1O[C@H](c2ccccc2)[C@H](c2ccccc2)N2[C@H]1[C@@H](C(=O)N1CCN(c3ncccn3)CC1)[C@]1(C(=O)Nc3ccc(C#CC4=CCCCC4)cc31)[C@H]2c1ccc(O)cc1` gave a composite z-score of 1.21.
To `C#CCN(CC=C(C)C)[C@H](CO)c1ccccc1` belongs 0.729; to `Cc1ccc(S[C@]2(C(=O)NCCN3CCOCC3)CC(=O)N(Cc3ccccc3Cl)[C@@H]2c2ccc(CO)cc2)cc1`, -0.516; to `O=C1NC(=O)C2C1C=CC(C(O)Cc1ccccc1)N2Nc1ccc(Cl)cc1Cl` (stereo unspecified), -0.364.
To `C=CCOC(=O)[C@@H]1[C@H]2C(=O)O[C@H](c3ccccc3)[C@H](c3ccccc3)N2[C@H](c2ccc(OCCOC(=O)[C@@H]3C[C@@H]4C(=O)N5CCC[C@H]5C(=O)N4[C@@H]3c3ccc(O)cc3)cc2)[C@@]12C(=O)Nc1ccc(I)cc12` belongs 1.19.
